This is an account of results in the supplement of paper PMC13380429.

Test [1] concerns Vero E6 infected with SARS-CoV-2. The experiment in a line: morphology score (similarity to uninfected cells); higher = more like uninfected cells. The conditions noted are these: 24 h.
The test system is the same in test [2]. Nature of the test: SARS-CoV-2 infection rate relative to infected DMSO; higher = more infection, active = 60 or less. The conditions noted are these: 24 h.

In test [1], `Cn1cc(-c2ccc3nnc(C(F)(F)c4ccc5ncccc5c4)n3n2)cn1` (10 µM) returned a morphology score of 0.39. Also, the SARS-CoV-2 infection rate in test [2] is 95.5% (inactive).
In the same order, the values of `Cc1ccc(C(=O)Nc2ccc(S(=O)(=O)O)c3cc(S(=O)(=O)O)cc(S(=O)(=O)O)c23)cc1NC(=O)c1cccc(NC(=O)Nc2cccc(C(=O)Nc3cc(C(=O)Nc4ccc(S(=O)(=O)O)c5cc(S(=O)(=O)O)cc(S(=O)(=O)O)c45)ccc3C)c2)c1` [suramin] (10 µM) are 0.13 and 101% (inactive).
The matching figures for `CC(C)=CCC[C@](C)(O[C@@H]1O[C@H](CO)[C@@H](O)[C@H](O)[C@H]1O)[C@H]1CC[C@]2(C)[C@@H]1[C@H](O)C[C@@H]1[C@@]3(C)CC[C@H](O)C(C)(C)[C@@H]3CC[C@]12C` [ginsenoside-C-K] (10 µM): 0.0257 and 118% (inactive).
The compound `CCCCCCCCCCCCCCCC(=O)OC(C)C` [isopropyl-palmitate] (10 µM) gave a morphology score in test [1] of 0.286. In test [2], the SARS-CoV-2 infection rate is 77% (inactive).
The matching figures for `O=c1[nH]c(=O)n([C@H]2C[C@H](O)[C@@H](CO)O2)cc1F` [floxuridine] (0.833333 µM): -0.065 and 99% (inactive).
As to `FC(F)(F)c1cccc(C2=CCN(CCc3ccc4ccccc4c3)CC2)c1` [xaliproden] (10 µM), in test [1], the morphology score is -0.0559. The SARS-CoV-2 infection rate in test [2] was 108% (inactive).
With `Oc1ccc(OC2CCCCO2)cc1` (stereo not drawn) [deoxyarbutin] (10 µM), the morphology score in test [1] stood at 0.198. Further, in test [2], the SARS-CoV-2 infection rate was 97% (inactive).
Take `NCCCC[C@@H]1NC(=O)[C@@H](Cc2c[nH]c3ccccc23)NC(=O)[C@H](c2ccccc2)NC(=O)[C@@H]2C[C@@H](OC(=O)NCCN)CN2C(=O)[C@H](Cc2ccccc2)NC(=O)[C@H](Cc2ccc(OCc3ccccc3)cc2)NC1=O` [pasireotide] (10 µM): the morphology score in test [1] was -0.0469. Moreover, the SARS-CoV-2 infection rate in test [2] is 104% (inactive).
`CN(C)Cc1ccc(S(=O)(=O)n2ccc(/C=C/C(=O)NO)c2)cc1` [resminostat] (0.833333 µM) showed a morphology score in test [1] of -0.101. Also, in test [2], the SARS-CoV-2 infection rate is 116% (inactive).
The matching figures for `Cc1ccc(Cl)c(OC[C@H](O)CNC(C)C)c1` [1-(2-chloro-5-methylphenoxy)-3-(isopropylamino)-2-propanol] (10 µM): 0.0769 and 95.5% (inactive).
The matching figures for `CCCCN1CCCCC1C(=O)Nc1c(C)cccc1C` (stereo not drawn) [bupivacaine] (10 µM): 0.0282 and 110% (inactive).
In the same order, the values of `C[C@]12CCC(=O)C=C1CC[C@@H]1[C@@H]2[C@@H](O)C[C@@]2(C)[C@H]1CC[C@]2(O)C(=O)COP(=O)(O)O` [hydrocortisone-phosphate] (10 µM) are -0.00553 and 98.5% (inactive).
In test [1], `CC(C)Cn1cnc2c1c(=O)n(C)c(=O)n2C` [isbufylline] (10 µM) showed a morphology score of -0.0146. In addition, in test [2], the SARS-CoV-2 infection rate is 106% (inactive).
With `O=C(CN1CCN(Cc2ccc3c(c2)OCO3)CC1)N1c2ccccc2Sc2ccccc21` [fenoverine] (10 µM), the morphology score in test [1] is 0.02. In test [2], the SARS-CoV-2 infection rate was 110% (inactive).
The matching figures for `Cc1cc(O)cc(C)c1Cl` [chloroxylenol] (10 µM): 0.0293 and 99% (inactive).
`CCOc1nc2cccc(C(=O)OC(C)OC(=O)OC3CCCCC3)c2n1Cc1ccc(-c2ccccc2-c2nn[nH]n2)cc1` (stereo not drawn) [candesartan-cilexetil] (10 µM) yielded a morphology score in test [1] of 0.13. The SARS-CoV-2 infection rate in test [2] was 92.5% (inactive).
In test [1], `OC(CCN1CCCCC1)(c1ccccc1)c1ccccc1` [pridinol] (10 µM) showed a morphology score of 0.0166. Besides, the SARS-CoV-2 infection rate in test [2] was 108% (inactive).
With `CCOc1cc2ncc(C#N)c(Nc3ccc(OCc4ccccn4)c(Cl)c3)c2cc1NC(=O)/C=C/CN(C)C` [neratinib] (10 µM), the morphology score in test [1] is -0.265. The SARS-CoV-2 infection rate in test [2] is 102% (inactive).
In the same order, the values of `O=c1[nH]cc(F)c(=O)[nH]1` [5-fluorouracil] (0.833333 µM) are 0.0377 and 102% (inactive).
Consider `Nc1c2ccccc2nc2ccccc12` [9-aminoacridine] (0.833333 µM), for which, in test [1], the morphology score came out at 0.102. The SARS-CoV-2 infection rate in test [2] was 106% (inactive).
In the same order, the values of `C[C@H]1CCC/C=C/[C@@H]2C[C@H](O)C[C@H]2[C@H](O)/C=C/C(=O)O1` [brefeldin-A] (0.833333 µM) are 0.0397 and 107% (inactive).
The matching figures for `COc1ccc(-n2nc(CCC(=O)N(C)O)cc2-c2ccc(Cl)cc2)cc1` [tepoxalin] (0.833333 µM): 0.0433 and 104% (inactive).
The matching figures for `CN(C)CC[C@@H](c1ccc(Cl)cc1)c1ccccn1` [chlorphenamine] (10 µM): 0.0978 and 97.8% (inactive).
The compound `CC[C@H]1OC(=O)C[C@@H](O)[C@H](C)[C@@H](O[C@@H]2O[C@H](C)C[C@H](N(C)C)[C@H]2O)[C@@H](CC=O)C[C@@H](C)C(=O)/C=C/[C@]2(C)O[C@H]2[C@@H]1C` [rosamicin] (10 µM) came in with a morphology score in test [1] of 0.129. Also, the SARS-CoV-2 infection rate in test [2] is 96% (inactive).
In the same order, the values of `CC(C)(C)NCC(O)c1cc(Cl)c(N)c(Cl)c1` (stereo not drawn) [clenbuterol] (10 µM) are -0.0972 and 110% (inactive).
In the same order, the values of `Cn1cc(C(=O)OCC2CCN(CCNS(C)(=O)=O)CC2)c2ccccc21` (10 µM) are 0.228 and 96% (inactive).
In the same order, the values of `CNC(=O)c1ccccc1Nc1nc(Nc2ccc(N3CCOCC3)cc2OC)ncc1Cl` (10 µM) are -0.217 and 97.5% (inactive).
As for `CN1C(=O)N[C@H](Cc2c[nH]c3c(Cl)cccc23)C1=O` [necrostatin-2] (10 µM), the morphology score in test [1] was 0.131. Moreover, in test [2], the SARS-CoV-2 infection rate is 95% (inactive).
The matching figures for `Cc1cc(SCc2sc(-c3ccc(C(F)(F)F)c(F)c3)nc2C)ccc1OCC(=O)O` (10 µM): 0.143 and 99.5% (inactive).
In the same order, the values of `C[C@H]1C[C@H]2[C@@H]3CCC4=CC(=O)C=C[C@]4(C)[C@@]3(Cl)[C@@H](O)C[C@]2(C)[C@@]1(O)C(=O)CO` [beclomethasone] (10 µM) are 0.101 and 89.5% (inactive).
In the same order, the values of `O=C(Nc1cccc2c(=O)cc(-c3nnn[nH]3)oc12)c1ccc(OCCCCc2ccccc2)cc1` [pranlukast] (10 µM) are 0.0454 and 111% (inactive).
In the case of `CNCC[C@H](Oc1cccc2ccccc12)c1cccs1` [duloxetine] (10 µM), the morphology score in test [1] worked out at 0.747. In addition, in test [2], the SARS-CoV-2 infection rate is 47% (active).
In the same order, the values of `COc1cc2ncnc(Nc3ccc(O)c(Br)c3)c2cc1OC` (10 µM) are -0.194 and 103% (inactive).
In the same order, the values of `CNC(=O)O[C@H]1COc2ccc(N3CCN(C4COC4)CC3)cc2[C@@H]1NC(=O)c1ccc(F)cc1` (10 µM) are 0.123 and 95.5% (inactive).
In the same order, the values of `Cc1cccc(-c2nn3c(c2-c2ccnc4ccc(C(N)=O)cc24)CCC3)n1` (10 µM) are 0.128 and 100% (inactive).
In the case of `CN(C)CCCN1c2ccccc2Sc2ccc(C(F)(F)F)cc21` [triflupromazine] (10 µM), the morphology score in test [1] stood at 0.465. In test [2], the SARS-CoV-2 infection rate is 56% (active).
The matching figures for `COc1cc2c(cc1OC)C(=O)C(CC1CCN(Cc3ccccc3)CC1)C2` (stereo not drawn) [donepezil] (10 µM): 0.153 and 100% (inactive).
In test [1], `CN(C)CCc1ccc(O)cc1` [hordenine] (10 µM) returned a morphology score of 0.163. The SARS-CoV-2 infection rate in test [2] is 90.5% (inactive).
The matching figures for `COc1ccc(C(=O)NCc2cccnc2)cc1C(=O)NCc1cccnc1` [picotamide] (10 µM): -0.08 and 115% (inactive).
In the same order, the values of `CC1(C)Oc2ccc(C#N)cc2[C@H](N(Cc2ncc[nH]2)c2ccc(Cl)cc2)[C@H]1O` (10 µM) are 0.455 and 81% (inactive).
Turning to `Cc1nc2ccc(NC(=O)Nc3ccnc4cccnc34)cc2o1` (10 µM), the morphology score in test [1] was 0.053. In addition, the SARS-CoV-2 infection rate in test [2] was 99.5% (inactive).
Regarding `O=C1OC2(c3ccc(O)cc3Oc3cc(O)ccc32)c2ccccc21` [fluorescein] (10 µM), the morphology score in test [1] was found to be 0.0519. Besides, the SARS-CoV-2 infection rate in test [2] was 110% (inactive).
In the same order, the values of `COc1ccc2c(NC(=O)Nc3cccc(C(F)(F)F)n3)ccnc2c1` (10 µM) are -0.049 and 101% (inactive).
The matching figures for `CC(=O)c1ccc2c(c1)C(=O)C1(CC1)O2` [spizofurone] (10 µM): -0.0677 and 112% (inactive).
Turning to `CCCCCCCCCCCCCCCc1cccc(OCC(=O)NCCO)c1` (10 µM), the morphology score in test [1] was -0.00804. Besides, the SARS-CoV-2 infection rate in test [2] is 106% (inactive).
The matching figures for `C[N+]1(C)[C@@H]2CC[C@H]1C[C@@H](OC(=O)C(CO)c1ccccc1)C2` (stereo partly drawn) [methylatropine-nitrate] (10 µM): 0.131 and 104% (inactive).
In the same order, the values of `Cc1ccccc1-n1c(Cn2ncc3c(N)ncnc32)nc2cccc(C)c2c1=O` (10 µM) are 0.373 and 45% (active).
The matching figures for `O=C(Nc1c[nH]nc1-c1nc2ccc(CN3CCOCC3)cc2[nH]1)NC1CC1` (0.833333 µM): 0.0293 and 118% (inactive).
Turning to `Oc1ccc(C2(c3ccccc3F)CCC(F)(F)CC2)cc1` (10 µM), the morphology score in test [1] amounted to 0.0902. In addition, the SARS-CoV-2 infection rate in test [2] is 93% (inactive).
In the same order, the values of `Cn1cc(/C=C2\C(=O)Nc3cccnc32)c2ccccc21` (10 µM) are -0.0337 and 92.5% (inactive).
In the same order, the values of `NS(=O)(=O)Cc1noc2ccccc12` [zonisamide] (10 µM) are 0.165 and 95.5% (inactive).
Take `O=[N+]([O-])c1c(Nc2cc(F)cc(Cl)c2)ccc2nonc12` (10 µM): the morphology score in test [1] was 0.097. In addition, the SARS-CoV-2 infection rate in test [2] is 94.5% (inactive).
In the same order, the values of `CCCN(CCC)C(=O)Cc1c(-c2ccc(Cl)cc2)nc2ccc(Cl)cn12` [alpidem] (10 µM) are 0.0705 and 99.5% (inactive).
In the same order, the values of `NC(=O)OCCCc1ccccc1` [phenprobamate] (10 µM) are 0.0438 and 102% (inactive).
The matching figures for `Cc1ncc(C)n2nc([C@@H]3C[C@H]3c3nc4c5cccnc5ccn4c3C)nc12` (10 µM): -0.0961 and 106% (inactive).
`Cc1ccc(S(=O)(=O)c2ccc([N+](=O)[O-])o2)cc1` (0.833333 µM): the morphology score in test [1] was found to be 0.215. In addition, the SARS-CoV-2 infection rate in test [2] was 68% (inactive).
The matching figures for `COc1ccccc1N1CCN(CCCCNC(=O)c2ccc3ccccc3c2)CC1` (10 µM): -0.00528 and 94.5% (inactive).
The matching figures for `CC(=C(CCOC(=O)C(C)C)SSC(CCOC(=O)C(C)C)=C(C)N(C=O)Cc1cnc(C)nc1N)N(C=O)Cc1cnc(C)nc1N` (stereo in doubt) [sulbutiamine] (10 µM): 0.0249 and 100% (inactive).
In the same order, the values of `Cc1ccc(-c2ncn(-c3ccc(Nc4nccc(-c5cccc(N6CCOCC6)c5)n4)cc3)n2)cn1` (10 µM) are -0.292 and 102% (inactive).
